{"source": "PubChem BioAssay (Tox21)", "note": "Where “and” joins values, the source holds several entries; their conditions need not be identical. Identical values can stand only once. Records with an inconclusive call do not appear. Entries that show only a call come without a potency. Some compounds were tested as several samples or in several runs, with calls that do not always agree. Calls of active or inactive are those of the source. Calls follow the shape of the full dose curve. Potency is read from the fitted curve at half-maximal effect."}
{"assay": "qHTS assay to identify small molecule agonists of the NFkB signaling pathway - cell viability counter screen (AID 1159515); also: nearly all actives have a fitted effect of over 55% in size", "details": "NFkB-bla ME-180 viability, CellTiter-Glo luminescence, 5 h; series mostly up to 61 µM; activity, negative = cytotoxic: at the top concentration", "from_the_text": "National Center for Advancing Translational Sciences [NCATS]\nNIH Chemical Genomics Center [NCGC]\nU.S. Environmental Protection Agency [EPA]\nNational Institutes of Environmental Health Sciences [NIEHS]\nNational Toxicology Program [NTP]\nU.S. Food and Drug Administration [FDA]\nTranscription factors and their stimulated target gene expression play pivotal roles across many cellular processes including responses to environmental stimuli. Proper regulation of associated pathways is critical to maintain cell health and function. Constitutive activation of transcription factor pathways has been implicated in tumors as it may block cellular functions such as apoptosis and lead to invasion and metastasis. One important transcription factor that stimulates gene expression in response to cytokines, UV radiation, and other stimuli is nuclear factor-kappa B (NFkB). To measure activation of the NFkB pathway, the CellSensor NFkB-bla ME-180 cell line (Life Technologies, Carlsbad, CA) that stably expresses beta-lactamase reporter gene under the regulation of a NF-kB response element was used. This assay allows measurement of the NFkB pathway activity induced by compounds in a ME-180 cell line. This system quantitates NF-kB activity using a FRET-based assay system where beta-lactamase expression disrupts FRET, allowing for fluorescent measurement of activity. This cell line has been used to screen the Tox21 10K compound library and to identify compounds that induce the NFkB pathway activity. The cytotoxicity of the Tox21 compound library against the NFkB-bla ME-180 cell line was tested in parallel by measuring cell viability using the CellTiter-Glo assay in the same wells.\nTox21 Assay Protocol Summary:\nNFkB-bla ME-180 cells were dispensed at 2,000 cells/6 uL of assay medium per well into black wall/clear-bottom 1536-well plates using a Multidrop Combi (ThermoFisher Scientific, Waltham, MA) dispenser. After the assay plates were incubated at 37 C and 5% CO2 for an overnight, 23 nL of compounds dissolved in DMSO, positive controls or DMSO only was transferred to the assay plate by a Pintool station (Kalypsys, San Diego, CA). The assay plates were incubated at 37 C and 5% CO2 for 5 hr. One uL of LiveBLAzer B/G FRET substrate (Life Technologies) was added using a Flying Reagent Dispenser (Aurora Discovery, San Diego, CA) and the plates were incubated at room temperature for 1.5 hr. Fluorescence intensity (405 nm excitation, 460 nm and 530 nm emissions) was measured using an Envision plate reader (PerkinElmer, Shelton, CT). For cytotoxicity, 3 ul/well of CellTiter-Glo reagent was added into the assay plates using an FRD. After 30 min incubation at room temperature, the luminescence intensity was measured using a ViewLux plate reader (PerkinElmer)."}
{"compound": "CC(=O)O[C@]1(C(C)=O)CC[C@H]2[C@@H]3C=C(Cl)C4=CC(=O)[C@@H]5C[C@@H]5[C@]4(C)[C@H]3CC[C@@]21C", "Potency": "inactive"}
{"compound": "CC(C)(C)NC(=O)[C@H]1CC[C@H]2[C@@H]3CC[C@H]4NC(=O)C=C[C@]4(C)[C@H]3CC[C@]12C", "Potency": "inactive"}
{"compound": "Nc1ccc(Nc2ccccc2)cc1", "Potency": "inactive"}
{"compound": "Cc1cc2nc3c(=O)[nH]c(=O)nc-3n(C[C@H](O)[C@H](O)[C@H](O)CO)c2cc1C", "Potency": "inactive"}
{"compound": "CCC(C)CO", "note": "(stereo not given)", "Potency": "inactive"}
{"compound": "Cc1cccc(N(C)C(=S)Oc2ccc3ccccc3c2)c1", "Potency": "inactive"}
{"compound": "CC(=O)c1ccccn1", "Potency": "inactive"}
{"compound": "c1ccc(Nc2ccccc2)cc1", "Potency": "inactive"}
{"compound": "CCC(C)OC(=O)c1ccc(O)cc1", "note": "(stereo not given)", "Potency": "inactive"}
{"compound": "COc1c(Cl)c(Cl)c(Cl)c(Cl)c1Cl", "activity, negative = cytotoxic": "-0.614% [at 78.8 µM] (inactive)"}
{"compound": "COC(=O)Nc1nc2ccc(S(=O)c3ccccc3)cc2[nH]1", "note": "(stereo not given)", "activity, negative = cytotoxic": "12.1% (inactive)"}
{"compound": "O=C(/C=C/c1ccccc1)OCc1ccccc1", "activity, negative = cytotoxic": "13.4% (inactive)"}
{"compound": "CCCCC(CC)COP(=O)(OCC(CC)CCCC)OCC(CC)CCCC", "note": "(stereo not given)", "Potency": "inactive"}
{"compound": "COC(C)COC(C)COC(C)CO", "note": "(stereo not given)", "Potency": "inactive"}
{"compound": "Nc1ccccc1N", "Potency": "inactive"}
{"compound": "CCCCOCCOCCOCCO", "activity, negative = cytotoxic": "11.7% (inactive)"}
{"compound": "Cc1ccc(C(=O)c2cc(O)c(O)c([N+](=O)[O-])c2)cc1", "activity, negative = cytotoxic": "25.4% (inactive)"}
{"compound": "OCCO", "Potency": "inactive"}
{"compound": "c1ccc2sc(SSN3CCOCC3)nc2c1", "Potency": "inactive"}
{"compound": "C[C@]12CC[C@H]3[C@@H](CCC4=CC(=O)CC[C@@]43C)[C@@H]1CC[C@@H]2C(=O)CO", "Potency": "inactive"}
{"compound": "COC(=O)C1=C(C)NC(C)=C(C(=O)OCCN(C)Cc2ccccc2)C1c1cccc([N+](=O)[O-])c1", "note": "(stereo not given)", "Potency": "inactive"}
{"compound": "Brc1cc(Oc2cc(Br)c(Br)c(Br)c2Br)c(Br)c(Br)c1Br", "Potency": "1.56 µM (active) and inactive"}
{"compound": "CC(=O)CC/C=C(\\C)CCC=C(C)C", "Potency": "inactive"}
{"compound": "CC(C)OB(OC(C)C)OC(C)C", "Potency": "inactive"}
{"compound": "COC(=O)CCC(=O)OC", "Potency": "inactive"}
{"compound": "CN(C)c1nc(N(C)C)nc(N(C)C)n1", "activity, negative = cytotoxic": "3.73% (inactive)"}
{"compound": "OC[C@H]1O[C@@H]2O[C@H]3[C@H](O)[C@@H](O)[C@@H](O[C@H]4[C@H](O)[C@@H](O)[C@@H](O[C@H]5[C@H](O)[C@@H](O)[C@@H](O[C@H]6[C@H](O)[C@@H](O)[C@@H](O[C@H]7[C@H](O)[C@@H](O)[C@@H](O[C@H]8[C@H](O)[C@@H](O)[C@@H](O[C@H]1[C@H](O)[C@H]2O)O[C@@H]8CO)O[C@@H]7CO)O[C@@H]6CO)O[C@@H]5CO)O[C@@H]4CO)O[C@@H]3CO", "Potency": "inactive"}
{"compound": "Cc1cccc(C(=O)O)c1", "activity, negative = cytotoxic": "13.3% (inactive)"}
{"compound": "CCCCC(CC)COC(=O)c1ccc(N(C)C)cc1", "note": "(stereo not given)", "Potency": "inactive"}
{"compound": "OC1CCCCCCCCCCC1", "Potency": "inactive"}
{"compound": "CCC(C)(O)CCCC(C)C", "note": "(stereo not given)", "Potency": "inactive"}
{"compound": "C/C=C/C(=O)O", "Potency": "inactive"}
{"compound": "O=C(c1ccccc1)c1ccccc1O", "activity, negative = cytotoxic": "-11.8% (inactive)"}
{"compound": "CCCCC/C=C/C=C/C=O", "Potency": "inactive"}
{"compound": "CC(C)=CCC/C(C)=C\\CO", "activity, negative = cytotoxic": "-15.5% [at 78.8 µM] (inactive)"}
{"compound": "C=C(C)C(=O)OCCOC(=O)C(=C)C", "Potency": "inactive"}
{"compound": "Cc1ncc[nH]1", "activity, negative = cytotoxic": "9.56% (inactive)"}
{"compound": "CCCCCCCCCC(=O)OC", "activity, negative = cytotoxic": "3.06% (inactive)"}
{"compound": "CCCCc1oc2ccccc2c1C(=O)c1cc(I)c(OCCN(CC)CC)c(I)c1", "Potency": "31.1 µM (active) and 26.8 µM (active)"}
{"compound": "COC(=O)c1ccccc1", "activity, negative = cytotoxic": "1.1% (inactive)"}
